Where “and” joins values, the source holds several entries; their conditions need not be identical. Equal entries are not always repeated. This is part of a sample that, as a whole, favours compounds with a hit. Of some 83,000 tested, about 20% had one in any assay.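 Growth was measured after 48 h exposure to one concentration of compound in 96-well plates. Values under 10 count as active.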 Calls of active or inactive are those of the source.
Tested on: MDA-MB-468 breast
Test: NCI-60 one-dose screen, 48 h (100 = growth as untreated, 0 = no growth, -100 = all killed)
Details: 10 µM unless noted

Compound | growth
CC(C)c1ccc(C(=O)Nc2sc3cc(O)ccc3c2C#N)cc1 | 12.5% (inactive)
CCC(c1ccc(OC)cc1)C(CC)c1ccc(OCC[N+](C)(C)C)cc1 (centres undefined) | 19.3% (inactive)
NCCCOc1cc(Cl)ccc1NC(=O)c1cc2ccccc2cc1OCCCN | -85.3% (active)
Cc1ccc(-c2nc(/C=C3/C(=O)Nc4ccc(F)cc43)c3ccccn23)cc1 | 77.3% (inactive)
C=C(C)[C@@H]1CC[C@]2(/C=N/Nc3ccncc3)CC[C@]3(C)[C@H](CC[C@@H]4[C@@]5(C)CCCNC(C)(C)[C@@H]5CC[C@]43C)[C@@H]12 | 83.7% (inactive)
COc1ccc(C(=O)c2cc3c(N)c(C(=O)Nc4ccc(Br)cc4)sc3nc2C)cc1 | 72.8% (inactive)
Oc1ccccc1C=Nc1ccc(N2CCN(c3ccccc3)CC2)cc1 | 108% (inactive)
O=C(NNc1nc2cc(F)c(F)cc2n2cccc12)c1cccnn1 | -11.1% (active)
COc1ccc(-c2cc(-c3cc(OC)ccc3OC)[nH]c(=O)c2C#N)cc1 | 37.9% (inactive)
NC(=Nc1ccccc1)SCCCCSC(N)=Nc1ccccc1 | 82.6% (inactive)
C=C1CCC2C3(C)COC(c4cccc(Cl)c4)OC3CCC2(C)C1/C=C/C1=CCOC1=O (centres undefined) | 43.6% (inactive)
COc1ccc(C(=S)N2CCN(c3cccc(C)c3)CC2)cc1OC | 66.3% (inactive)
CCN(CC)c1ccc(/C=C\c2cc(C)c3cc(C)ccc3n2)cc1 | 1.26% (active)
COc1ccc(-c2c(N)n[nH]c2-c2cc3c(c(OC)c2OC)OCO3)cc1 | 104% (inactive)
O=C(CCn1c[n+](CC(=O)c2ccc(F)cc2)c2ccccc21)Nc1cccc2cccnc12 | -15.5% (active)
O=C(Nc1cccc(Cn2c(=O)[nH]c3ccc(Oc4ncccn4)cc3c2=O)c1)c1ccc(Cl)cc1 | 16.8% (inactive)
COC(=O)c1c2c(c(C)[n+]([O-])c1C)C(=O)C=C(NCc1ccccc1)C2=O | -68.9% (active)
C=C1C(=O)O[C@H]2[C@H]1CC/C(CNC(=O)/C=C/c1ccc(Cl)cc1Cl)=C\CC[C@@]1(C)O[C@@H]21 | -89.2% (active)
COc1cccc(Sc2ccc([N+](=O)[O-])c3no[n+]([O-])c23)c1 | 69.9% (inactive)
O=C1Nc2ccccc2C12C=C(c1ccccc1)Nc1c2c(-c2ccccc2)nn1-c1ccccc1 (centres undefined) | 105% (inactive)

Compound | growth
Oc1c(CN2CCCCC2)ccc2cccnc12 | 72.3% (inactive) and 81.8% (inactive)
CSc1nc(N)c(N)c(N)n1 | 114% (inactive)
CC(C)=NNC(N)=S | 10.6% (inactive)
Cc1cc([N+](=O)[O-])ccc1NC(=O)c1ccc2c(c1)nc(-c1ccccc1)n2C1CCCCC1 | 100% (inactive)
CCCCN(CC)CC(CC)Nc1cc(OC)cc2cccnc12 (centres undefined) | 119% (inactive)
CCCCCCCC/C=C\CCCCCCCCOc1ccccc1CC(=O)NCC[N+](C)(C)C | 68.9% (inactive)
COC(=O)C1=COC(C)C2C[n+]3ccc4c([nH]c5ccccc54)c3CC12 (centres undefined) | 94.2% (inactive) and 85.8% (inactive)
COc1c(C)c2c(c(O)c1C/C=C(\C)CCC(=O)OCCN1CCOCC1)C(=O)OC2 | 32.6% (inactive)
O=C1/C(=C\c2ccc(F)cc2)CN(C(=O)c2ccccc2F)C/C1=C\c1ccc(F)cc1 | -74% (active)
COc1ccc(/C=C/C(=O)/C=C(/C=C/c2ccc(OC)c(OC)c2OC)OB(F)F)c(OC)c1OC | 39.1% (inactive)
CS(=O)(=O)Nc1cc(-c2ccc3ncnc(Nc4cccc(Cl)c4F)c3c2)cnc1Cl | -18.4% (active)
Cc1cc(N/N=C/c2ccccn2)nc2ccccc12 | -13.3% (active)
Cc1ccc(NC(=S)N/C=C(\c2ccccc2)S(=O)Cc2ccccc2)c(C)c1 (centres undefined) | 100% (inactive)
COc1ccc(-c2nnc(COc3ccc(C(=O)/C=C/c4ccco4)cc3)o2)cc1 | 20.4% (inactive)
CCCCOC(=O)c1ccc(C(C)C)cc1 | 100% (inactive)
N#Cc1cnc2ccc(-c3cnc4[nH]ncc4c3)cc2c1N1CCc2cc(F)c(Cl)cc21 | -19.8% (active)
C=C(C)[C@@H]1CC[C@]2(CN)CC[C@]3(C)[C@H](CC[C@@H]4[C@@](C)(CCCN)[C@H](C(=C)C)CC[C@]43C)[C@@H]12 | 84.7% (inactive)
Cc1cc2oc(=O)cc(CP(=O)(O)O)c2cc1O | 89.8% (inactive)
C[C@@H]1C[C@H]2C(=O)O[C@@H](C)C(NC(=O)[C@H](Cc3cc(F)cc(F)c3)NC(=O)Nc3ccc(C4CC4)cc3F)C(=O)N3CCC[C@H]3C(=O)N3CCCC[C@H]3C(=O)N[C@@H](CO)C(=O)N2C1 (some centres undefined) | -18.1% (active)
